{"source": "PubChem BioAssay", "note": "A number with no mark means an inactive call. How the calls were made is not given here.", "data": [{"molecular_target": "Pantothenate synthetase (Mycobacterium tuberculosis (strain ATCC 25618 / H37Rv)) (UniProt P9WIL5)", "sequence (P9WIL5 whole entry, looked up)": "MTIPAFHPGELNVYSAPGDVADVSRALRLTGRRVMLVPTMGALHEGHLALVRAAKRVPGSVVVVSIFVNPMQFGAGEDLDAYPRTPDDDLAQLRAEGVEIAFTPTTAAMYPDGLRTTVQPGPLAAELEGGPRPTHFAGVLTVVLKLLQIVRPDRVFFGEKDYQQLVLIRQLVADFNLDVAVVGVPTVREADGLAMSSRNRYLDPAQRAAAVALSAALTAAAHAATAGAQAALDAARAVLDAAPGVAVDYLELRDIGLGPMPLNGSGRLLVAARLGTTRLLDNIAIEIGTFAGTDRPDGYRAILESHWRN", "assay": "Coupled enzyme confirmation of inhibitors against recombinant Mtb PanC (AID 375);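 further: 0% = full reaction with vehicle and 100% = no enzyme background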", "conditions": "coupled enzyme assay; at 10 µM, hits give high values", "units": {"inhibition": "%"}, "values": [{"smiles": "Cc1cccc(N2CCN(C(=O)c3cc4ccccc4oc3=O)CC2)c1C", "inhibition": 0}, {"smiles": "CCCCn1nnc(NC(=O)c2cc3ccccc3o2)n1", "inhibition": 0}, {"smiles": "COc1ccc(Cl)cc1Nc1nc(NCCO)nc(N2CCCC2)n1", "inhibition": 9}, {"smiles": "COc1cccc2c1C(=O)c1c(O)c3c(c(O)c1C2=O)C[C@@](O)(C(C)=O)C[C@@H]3O[C@H]1C[C@H](N)[C@H](O)[C@H](C)O1", "inhibition": 0}, {"smiles": "CCCOc1ccc(C2c3c(oc4ccccc4c3=O)C(=O)N2CCCN2CCOCC2)cc1", "note": "(stereo not drawn)", "inhibition": 4}, {"smiles": "CS(=O)(=O)N(CC(=O)N1CCc2ccccc2C1)c1ccc2c(c1)OCO2", "inhibition": 0}, {"smiles": "CCOC(=O)Nc1ccc(NS(=O)(=O)c2ccc(C)cc2)cc1", "inhibition": 0}, {"smiles": "CCOc1ccccc1Nc1nc2ccccc2[nH]1", "inhibition": 1}, {"smiles": "c1ccc(-c2cn3c4c(sc3n2)CCCC4)cc1", "inhibition": 3}, {"smiles": "CC(=O)OCC(=O)[C@H]1CC[C@H]2[C@@H]3CC=C4C[C@@H](O)CC[C@]4(C)[C@H]3CC[C@]12C", "inhibition": 1}, {"smiles": "CCOc1ccc(N(CC(=O)NCc2cccc(OC)c2)S(=O)(=O)c2c(C)noc2C)cc1", "inhibition": 6}, {"smiles": "CCSC1=NCN(CCCC(=O)O)CN1", "inhibition": 0}, {"smiles": "O=C(COC(=O)c1cncc(Br)c1)NCCC1=CCCCC1", "inhibition": 0}, {"smiles": "O=C(Nc1ccc(-c2noc(-c3cccs3)n2)cc1)c1cccnc1", "inhibition": 0}, {"smiles": "Cc1ccc2nc(NC(=O)C3CCCN(S(=O)(=O)c4cnc[nH]4)C3)sc2c1", "note": "(stereo not drawn)", "inhibition": 1}, {"smiles": "COc1cccc(Cn2c(OCC3CCCO3)nc3c2c(=O)n(C)c(=O)n3C)c1", "note": "(stereo not drawn)", "inhibition": 3}, {"smiles": "Cc1cccc(CC2CC(=O)N(c3ccccc3)C2=O)c1", "note": "(stereo not drawn)", "inhibition": 0}, {"smiles": "COc1ccc(CCNC(=O)c2cc(C(C)C)on2)cc1OC", "inhibition": 1}, {"smiles": "COCCNC(=O)c1ccc(CS(=O)(=O)c2c(Cl)cccc2Cl)o1", "inhibition": 0}, {"smiles": "CCOC(=O)N1CCN(Cc2ccccc2F)CC1", "inhibition": 19}, {"smiles": "N#CCc1nc2c3c4c(sc3ncn2n1)CCCC4", "inhibition": 7}, {"smiles": "CCCCc1nccn1CCn1ccnc1CCCC", "inhibition": 0}, {"smiles": "CC1=C(C(N)=O)C(c2ccc(Cl)cc2Cl)n2ncnc2N1", "note": "(stereo not drawn)", "inhibition": 0}]}]}
